# Reference: patent US20030180744, “High affinity oligonucleotide ligands to growth factors” (GILEAD SCIENCES, INC., published 2003)
# Experiments:
# Test in all cases: filter; Kd target / Kd hKGF
# bFGF = bFGF (Homo sapiens, UniProt P09038 P09038:143-288); conditions: tags: R&D Systems; pseudoknot; ssRNA; 2'-F pyrimidines
# aFGF = aFGF (Homo sapiens, UniProt P05230 P05230:16-155); conditions: tags: R&D Systems; pseudoknot; ssRNA; 2'-F pyrimidines
# KGF (rat) = molecular target: T1, KGF (rat) (Rattus norvegicus, UniProt Q02195 Q02195:32-194); conditions: tags: QED Advanced Research Technologies; pseudoknot; ssRNA; 2'-F pyrimidines
# T1 sequence: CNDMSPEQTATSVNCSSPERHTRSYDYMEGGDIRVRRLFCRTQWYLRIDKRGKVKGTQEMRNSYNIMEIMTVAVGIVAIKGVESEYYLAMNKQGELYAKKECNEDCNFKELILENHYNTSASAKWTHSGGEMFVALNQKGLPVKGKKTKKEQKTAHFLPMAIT
# bFGF, sequence (P09038 143-288, one chain of several): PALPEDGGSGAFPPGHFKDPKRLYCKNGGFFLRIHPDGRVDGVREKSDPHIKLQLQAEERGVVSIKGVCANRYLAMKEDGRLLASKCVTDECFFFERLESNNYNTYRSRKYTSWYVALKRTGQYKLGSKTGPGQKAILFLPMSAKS
# aFGF, sequence (P05230 16-155, one chain of several): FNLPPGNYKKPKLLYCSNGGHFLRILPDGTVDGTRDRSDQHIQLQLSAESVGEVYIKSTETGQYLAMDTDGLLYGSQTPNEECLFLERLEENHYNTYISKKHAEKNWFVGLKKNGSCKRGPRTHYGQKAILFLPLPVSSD
sequence,measurement,setting,value
GGGAGGACGAUGCGGUGGUCUCCCAAUUCUAAACUUUCUCCAUCGUAUCUGGGCCAGACGACUCGCCCGA,binding signal,bFGF,1070
same,binding signal,aFGF,38600
same,binding signal,KGF (rat),1250
